Nrf2 ARE act – Nrf2 pathway activation. AREc32 ARE-luciferase reporter (MCF7-derived line), luminescence, 24 h. Potency, µM (doses to about 46.1 µM), hits mostly activators. actives 0.31% (n = 410,000); note: nearly all actives have a fitted effect of over 65% in size
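ARE activation measured as luciferase luminescence (Steady-Glo, 30 min RT) in AREc32_Fluc cells after 24 hr compound exposure at 37 deg C, 5% CO2; cells seeded overnight at 1000/well in OPTI-MEM, 5% FBS.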
A549 tox – A549 cytotoxicity, counter-screen for Nrf2 inhibitors; actives 0.16% (n = 390,000); AID 504648; Potency, µM (titrated, usually from 46 µM), actives largely listed as inhibitors; A549 ARE-Fluc cells, CellTiter-Fluor viability, 18-24 h
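Cytotoxicity counterscreen: CellTiter-Fluor fluorescence was measured in A549 ARE_Fluc cells after 18-24 h of compound exposure in a concentration series. The subsequent BugLite luminescent read reports ARE-luciferase activity.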
Pin1 inh – inhibitors of human Pin1 | actives 0.009% (n = 390,000) | Q13526 | Potency, µM (doses to about 115 µM), actives largely listed as inhibitors | AID 504891 | Pin1 FP peptide displacement, HiFluor488, 10 min; active = well fitted inhibition curve with a large enough effect in the polarisation, with a control signal flat, not every such curve was filed as active; inconclusive = small, poorly fitted or top-dose-only effect, or effect the other way, or a change in a side signal; inactive = no such curve, though single readings can be large or run the other way; the % refers to the polarisation
Target sequence (Q13526 whole entry, looked up): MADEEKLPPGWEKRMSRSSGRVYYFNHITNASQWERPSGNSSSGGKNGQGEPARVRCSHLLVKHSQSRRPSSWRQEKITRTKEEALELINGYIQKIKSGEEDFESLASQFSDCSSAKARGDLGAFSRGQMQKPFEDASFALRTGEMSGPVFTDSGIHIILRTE
Nrf2 inh – blocks Nrf2 signaling; actives 2.1% (n = 360,000); AID 504444; A549 ARE-Fluc reporter, luciferase luminescence, 18-24 h; Potency, µM (highest dose often 46 µM), usual class: inhibitors; note: nearly all actives have a fitted effect of over 60% in size
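In this cell-based qHTS, ARE-driven firefly luciferase in A549 cells reports Nrf2 activity; the luminescent signal after BugLite lysis is the measured value, with a prior CellTiter-Fluor read for cell health.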
Each line names hits and unclear results; the compound was inactive in the other large screens. The list is not random: actives were taken first. Their share in the collection is about 2.2%. Unless noted, calls come from the whole dose curve; as a rule, active = well fitted curve in the direction sought with a large enough effect; inconclusive = small, poorly fitted or top-dose-only effect, or another doubt; inactive = no such curve, though single readings can be large; an effect the other way counts as inactive or inconclusive.

CCOc1ccc(NC(=O)Cn2cnc3sc(C)c(S(=O)(=O)N4CCN(c5ccccc5OC)CC4)c3c2=O)cc1	none
N#Cc1ccc(NC(=O)COC(=O)C2Cc3ccccc3CN2C(=O)c2ccccc2)cc1 (stereo not given)	A549 tox inconclusive, Nrf2 inh 7.3µM
COc1ccc(-c2ccc3ncnc(NCC4CCCO4)c3c2)cc1OC (stereo not given)	Nrf2 inh inconclusive (no result: Nrf2 ARE act)
CCOc1ccc(CCNCc2c(C(=O)O)n(Cc3ccc(C)cc3)c3cc(OC)ccc23)cc1	none
CCn1c2c(c(=O)n3ncc(C(=O)Nc4ccc(C(=O)OC)cc4)c13)CN(Cc1ccc(OC)cc1)CC2	none (no result: Nrf2 inh)
N#C/C(=N\Nc1ccc([N+](=O)[O-])cc1)C(N)=S	A549 tox 18.4µM, Nrf2 inh inconclusive
CCn1c(=O)c2cc(C(=O)NCCOC)sc2c2ccccc21	Nrf2 inh 21µM
COc1ccc(OC)c(CCNC(=O)c2c(C)nn(-c3ccc(F)cc3)c2-n2cccc2)c1	Nrf2 inh inconclusive
O=C(NCC1CCCN1S(=O)(=O)c1cccs1)c1cccc(F)c1 (stereo not given)	Nrf2 inh 13µM
O=C(Nc1cccnc1Cl)c1cc(-c2ccco2)on1	Nrf2 ARE act 10µM, Nrf2 inh inconclusive
O=C(c1ccc(N2CCN(C(=O)c3ccc(F)c(F)c3)CC2)cc1)c1cccc(F)c1	Nrf2 inh 16µM
COc1ccc(CN(Cc2ccccc2)C(=O)Nc2ccccc2)cc1COc1ccc(NC(C)=O)cc1	none (no result: Nrf2 ARE act)
Cc1ccc(CNC(=O)c2cc3c(=O)n(Cc4ccco4)ccc3nc2C)cc1	none
CCc1nc(NCc2ccccn2)c2oc3ccccc3c2n1	Nrf2 inh 9.2µM
COc1ccc(CNC(=O)c2ccc3ccccc3n2)cc1OC	Pin1 inh inconclusive, Nrf2 inh 13µM
Cc1nc(NCc2ccccn2)c2ccccc2n1	Nrf2 inh 6.5µM
CC12CCC(O)CC1=CCC1C2CCC2(C)C(c3ccn[nH]3)CCC12 (stereo not given)	Nrf2 inh 20.6µM
CNS(=O)(=O)c1cccc(C(=O)OCC(=O)c2ccc3c(c2)OCCO3)c1	Pin1 inh inconclusive, Nrf2 inh 21µM
COc1ccc(C(=O)NC(=S)N(Cc2ccccc2)Cc2ccccc2)cc1	Nrf2 inh 18µM
Cc1cc(C)c(NC(=O)C2CCN(c3nn4c(=O)cc(C)nc4s3)CC2)c(C)c1	none
Nc1c(C(=O)Nc2ccc(OC(F)(F)F)cc2)sc2nc(-c3ccncc3)ccc12	Pin1 inh inconclusive, Nrf2 inh 6.5µM
COc1ccc(Cn2c(=O)c3ccccc3n3c(-c4ccc(C)cc4)nnc23)cc1	none
CCOC(=O)[C@@H]1[C@H]2COc3cc(OC)ccc3[C@H]2N2C(=O)N(c3ccc(C(F)(F)F)cc3)C(=O)[C@]12C	Nrf2 inh 21µM
CCCCNc1cc(NC2CCCCC2)c2c3c(onc13)-c1ccccc1C2=O	Pin1 inh inconclusive
CCc1ccc(C2/C=C\CNC(c3ccccc3)C(=O)N2Cc2ccc(C)cc2)cc1 (stereo not given)	none (no result: Nrf2 ARE act)
O=S(=O)(c1ccccc1)N1CCN(c2ccnc3cc(Cl)ccc23)CC1	Nrf2 inh 23.1µM
CN(C)/C=C/C(=O)c1cccc(Cl)c1	none
COc1ccc(NC(=O)Cn2c(=O)n(CCc3ccccc3)c(=O)c3c4c(sc32)CCCC4)cc1	none
CCCn1c(=N)c(C(=O)NC2CCCCC2)cc2c(=O)n3cc(C)ccc3nc21	none
COc1ccccc1C(c1c(N)n(C)c(=O)n(C)c1=O)C(C)[N+](=O)[O-] (stereo not given)	Nrf2 ARE act inconclusive, Nrf2 inh inconclusive
O=C(Nc1ccc(C(=O)N2CCCc3ccccc32)cc1)c1cccs1	A549 tox inconclusive, Nrf2 inh 21µM
CCN(CC)c1ccc(NC(=O)c2sc3nc(-c4ccccc4)cn3c2C)cc1	none (no result: Nrf2 inh)
O=C(Nc1cccc([N+](=O)[O-])c1)Nc1cccs1	Nrf2 ARE act 7.08µM
COc1cccc(-n2nnnc2S(C)(=O)=O)c1	Nrf2 ARE act inconclusive, A549 tox inconclusive, Nrf2 inh 10µM
Cc1ccc(NC(=O)C2CCN(S(=O)(=O)c3ccc(N4CCCC4=O)cc3)CC2)cc1Cl	Nrf2 inh 10.3µM
CC(=O)c1ccc(-c2c(C3C4C=CCCC4(C)C(=O)N3Cc3ccccc3)ccc3ccccc23)cc1 (stereo not given)	Nrf2 inh inconclusive (no result: Nrf2 ARE act)
O=C(Nc1ccc(Cc2ccncc2)cc1)C1CCC(N2C(=O)C3C4C=CC(C5CC45)C3C2=O)CC1 (stereo not given)	A549 tox inconclusive, Nrf2 inh 18µM
O=C(CCN1CCCCC1)c1ccc2c(c1)OCCO2	Nrf2 ARE act 17.8µM
Cn1nc(C(=O)Nc2cccc(Cl)c2)cc1C(=O)Nc1cccc(Cl)c1	A549 tox inconclusive, Nrf2 inh 13µM
Cc1nn(C)cc1CNC(=O)c1cc2n(n1)C(C(F)(F)F)CC(c1cccs1)N2 (stereo not given)	Nrf2 inh inconclusive
O=C(OCC#CCSc1nnc(-c2cccc3ncccc23)o1)c1ccc(F)cc1	none (no result: Nrf2 ARE act)
Cc1sc2ncnc(N3CCC(C(=O)Nc4cc(C(F)(F)F)ccc4OCC(F)(F)F)CC3)c2c1C	none
CCOC(=O)CNC(c1ccccc1)c1cc(Br)ccc1NC(=O)c1ccc(Cl)cc1 (stereo not given)	none
COc1ccc(NS(=O)(=O)c2cc(NC(=O)Cc3n[nH]c(=O)c4ccccc34)ccc2OC)cc1	none
CC(C)(C)n1nnnc1C(c1cccs1)N1CCN(c2ccccc2)CC1 (stereo not given)	A549 tox inconclusive, Nrf2 inh 23µM
CC1CCCC(NC(=O)NC(=O)CCl)C1C (stereo not given)	Nrf2 ARE act inconclusive
Cc1cccc(-c2nc3c4ccccc4nc(N4CCN(c5cccc(Cl)c5)CC4)n3n2)c1	Nrf2 inh inconclusive
O=C(Nc1cccc(Cl)c1)C(Cc1ccccc1)n1cccc1 (stereo not given)	Nrf2 inh inconclusive
CCc1ccc(OCC(=O)N(Cc2ccc(C(C)C)cc2)C2CCS(=O)(=O)C2)cc1 (stereo not given)	none
CSCCC(NS(=O)(=O)c1ccc(Cl)cc1)C(=O)OCC(=O)c1c(C)[nH]c2ccccc12 (stereo not given)	A549 tox inconclusive, Nrf2 inh 18.4µM
COc1ccc(C(=O)Nc2ccc(N3CCCCCC3)cc2)cc1S(=O)(=O)N1CCOCC1	Nrf2 inh 13µM
COc1ccc(C(=O)n2nc(-c3ccco3)nc2NCc2cccs2)cc1	Nrf2 inh inconclusive
Cc1ccc(-n2c3c(cc(C(=O)Nc4ccccc4C(N)=O)c2=O)C(=O)CC(C)(C)C3)cc1	none
COc1ccc(S(=O)(=O)N2CCCC(C(=O)NC3CC3)C2)cc1OC (stereo not given)	none
Cc1ccc(NS(=O)(=O)c2ccc(-c3cc(C)no3)cc2)c(Br)c1	Nrf2 inh 23µM
Cc1ccc(S(=O)(=O)c2cn(CC(=O)Nc3ccc4c(c3)OCO4)c3ccc(C)cc3c2=O)cc1	none
CCn1nc(C)c(CNC(=O)c2cc(COc3ccc(C)nc3)on2)c1C	Nrf2 inh 23.1µM
COC(=O)c1cc(F)c(S(=O)(=O)N2CCN(S(=O)(=O)c3ccc4c(c3)OCCO4)CC2)cc1F	none (no result: Nrf2 ARE act)
CCc1nc(SCC(=O)N2CCCc3ccccc32)c2oc3ccccc3c2n1	A549 tox inconclusive, Nrf2 inh 16µM
Cc1ccc(S(=O)(=O)NCC(Nc2cccc(Cl)c2)c2ccccc2)cc1 (stereo not given)	Nrf2 inh inconclusive

Assay outcomes (PubChem BioAssay)
